Laboratory results taken from PubChem BioAssay (NCATS).
Where “and” joins values, the source holds several entries; their conditions need not be identical. Equal entries are not always repeated. Values without a mark were called inactive. Records with an inconclusive call do not appear. Entries that show only a call come without a potency. Calls of active or inactive are those of the source. Unless noted, calls follow the shape of the dose curve; as a rule, active = well fitted curve in the direction sought with a large enough effect; inconclusive = small, poorly fitted or top-dose-only effect, or another doubt; inactive = no such curve, though single readings can be large; an effect the other way counts as inactive or inconclusive.

Legend:
[1] = biological target: Cytochrome P450 3A4 (Homo sapiens) (UniProt P08684); assay: qHTS Assay for Activators of Cytochrome P450 3A4 (AID 885); also: nearly all actives have a fitted effect of over 65% in size; also: potency is read from the fitted curve at half-maximal effect
Outline: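 CYP3A4 activity: Luciferin-PPXE O-dealkylation, 25uM substrate, 200mM KPO4, RT throughout. Read-out is luciferase luminescence; higher values reflect activation.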

[2] = Confirmation and Secondary Assay for Modulators of Hemoglobin Beta Chain Splicing at IVS2 654 locus (AID 910);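 also: HeLa cells stably carrying EGFP split by mutant beta-globin IVS2-654 intron; per-well total GFP intensity by laser scanning cytometry after 2-day treatment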
Outline: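 Readout: per-well total peak green fluorescence (488 nm ex, 500–520 nm em) from objects 5–250 µm, reflecting correct splicing of an EGFP-654 reporter. Compounds were applied for 2 days at 37 °C to overnight-plated HeLa EGFP-654 cells; controls were DMSO and 500 nM IVS2-654 PNA.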

[3] = Confirmation and Secondary Assay for Modulators of Hemoglobin Beta Chain Splicing at IVS2 705 locus (AID 930);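 also: HeLa cells stably expressing the EGFP-705 splicing reporter; GFP fluorescence per well restored by corrected splicing of the IVS2-705 intron in EGFP; series mostly up to about 46 µM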
Outline: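 HeLa EGFP-705 reporter; 500 cells/well, o/n 37C 5% CO2; cpd 2 d; 488 ex/500-520 em laser scan; total peak GFP intensity/well. Ref: 500 nM […] antisense PNA.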

[4] = biological target: Cytochrome P450 2C19 (Homo sapiens) (UniProt P33261); assay: qHTS Assay for Inhibitors and Substrates of Cytochrome P450 2C19 (AID 899); also: nearly all actives have a fitted effect of over 60% in size; also: potency is read from the fitted curve at half-maximal effect
Outline: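 Luminescence readout of luciferin formed from 10uM Luciferin-H EGE (KM level) by 5 nM CYP2C19 in 50mM KPO4. 60 min NADPH-driven reaction at 37C after 10 min compound preincubation; data scaled to 57uM ketoconazole inhibition.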

[5] = biological target: Cytochrome P450 3A4 (Homo sapiens) (UniProt P08684); assay: qHTS Assay for Inhibitors and Substrates of Cytochrome P450 3A4 (AID 884); also: series mostly up to about 57 µM; nearly all actives have a fitted effect of over 50% in size
Outline: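 Luminescent readout of luciferin produced by CYP3A4 (20 nM) dealkylation of Luciferin-PPXE, 25 uM (its KM). NADPH-driven reaction ran 60 min at RT after 10 min compound preincubation; data scaled to 57 uM ketoconazole as 100% inhibition.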

[6] = biological target: Cytochrome P450 2D6 (Homo sapiens) (UniProt P10635); assay: qHTS Assay for Inhibitors and Substrates of Cytochrome P450 2D6 (AID 891); also: nearly all actives have a fitted effect of over 60% in size; also: potency is read from the fitted curve at half-maximal effect
Outline: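 Luminescent read-out of luciferin formed by 5 nM human CYP2D6 demethylating 30 uM Luciferin-ME EGE (Km level) over 60 min at room temperature after NADPH regeneration addition. Data normalized to full inhibition by 1.43 uM quinidine.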

[7] = biological target: Cytochrome P450 2C9 (Homo sapiens) (UniProt P11712); assay: qHTS Assay for Inhibitors and Substrates of Cytochrome P450 2C9 (AID 883); also: nearly all actives have a fitted effect of over 60% in size; also: potency is read from the fitted curve at half-maximal effect
Outline: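 Luminescent read-out of deoxyluciferin hydroxylation, normalized to 57uM sulphaphenazole (AC100). Reaction: 10nM enzyme, 100uM Luciferin-H (equal to KM), 25mM KPO4, 10 min compound preincubation, then 60 min with NADPH regeneration, both at 37C.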

[8] = biological target: Guanine nucleotide-binding protein G(i) subunit alpha-1 (Homo sapiens) (UniProt P63096); assay: qHTS Assay for Inhibitors of RGS12 GoLoco Motif Activity (Green Fluorophore) (AID 879);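 also: negative values mean loss of peptide binding seen as reduced polarization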
Outline: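 A drop in FITC polarization marked displacement of the FITC-tagged RGS12 GoLoco peptide (10 nM) from Gαi1 (50 nM). Compounds were incubated 10 min at room temperature in Tris pH 7.5 buffer containing 150 mM NaCl, 0.1 mM GDP and 0.05% NP40; unlabeled peptide titration served as control.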

[9] = qHTS Assay for Identification of Small Molecule Agonists for Thrombopoietin (TPO) Signaling Pathway (AID 917)
Outline: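 Cell-based luciferase reporter screen. Mouse Ba/F3 line stably expressing human TPO receptor; IL-3 removed overnight before plating. Co-treatment with compound and EC50 TPO (26 pM), 24 hrs at 37 C, then luminescence.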

[10] = biological target: Muscarinic acetylcholine receptor M1 (Rattus norvegicus) (UniProt P08482); assay: qHTS Assay for Antagonists of Acetylcholine Muscarinic M1 Receptor: Measurement of IP-One Response (AID 944); also: nearly all actives have a fitted effect of over 75% in size
Outline: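 IP1 accumulation measured via TR-FRET between d2-IP1 and Eu-cryptate anti-IP1 antibody after carbachol (200 nM, EC80) stimulation for 30 min; rat M1-transfected CHO cells received compound 10 min before agonist.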

[11] = biological target: Muscarinic acetylcholine receptor M1 (Rattus norvegicus) (UniProt P08482); assay: qHTS Assay for Antagonists of Acetylcholine Muscarinic M1 Receptor: Kinetic Measurement of Intracellular Calcium Response (AID 943);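 also: Fluo-4 calcium signal as peak divided by basal fluorescence over 4 min; series mostly up to about 35 µM; nearly all actives have a fitted effect of over 75% in size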
Outline: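 Antagonism measured as reduction of carbachol-evoked (EC80, 100 nM final) calcium flux in rat M1-CHO cells after 10 min compound exposure. Fluo-4 signal read kinetically; ratio of maximal to basal fluorescence.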

[12] = qHTS Assay for Identification of Small Molecule Agonists for Hypoxia Response Element Signaling Pathway (AID 914; active = well fitted activation curve with a large enough effect in the signal ratio, with a control signal flat, not every such curve was filed as active; the % refers to the signal ratio); details: ME-180 (cervical carcinoma) HRE-bla reporter, beta-lactamase ratio, CoCl2, 17 h; active compounds read high
Outline: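 Read-out: CCF4 FRET ratio of 460nm to 530nm emission (excitation 405nm) after 2.5 hours at room temperature, taken from HRE-bla ME-180 cells that had been exposed to compound and EC50 CoCl2 for 17 hours.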

[13] = Cell Viability - LYMP2-001 (AID 921);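 also: potency is read from the fitted curve at half-maximal effect; cells exposed to compound for 24 h at 37 °C; nearly all actives have a fitted effect of over 70% in size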
Outline: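 Steps: seed 2500 lymphoblastoid cells/well; 5 hr, 37 C; add compound; 24 hr, 37 C; CellTiter-Glo reagent, 30 min room temperature; read luminescence. Concentration-response modeled by Hill equation for AC50.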

Sequence of Cytochrome P450 2C9 (Homo sapiens) (P11712 whole entry, looked up): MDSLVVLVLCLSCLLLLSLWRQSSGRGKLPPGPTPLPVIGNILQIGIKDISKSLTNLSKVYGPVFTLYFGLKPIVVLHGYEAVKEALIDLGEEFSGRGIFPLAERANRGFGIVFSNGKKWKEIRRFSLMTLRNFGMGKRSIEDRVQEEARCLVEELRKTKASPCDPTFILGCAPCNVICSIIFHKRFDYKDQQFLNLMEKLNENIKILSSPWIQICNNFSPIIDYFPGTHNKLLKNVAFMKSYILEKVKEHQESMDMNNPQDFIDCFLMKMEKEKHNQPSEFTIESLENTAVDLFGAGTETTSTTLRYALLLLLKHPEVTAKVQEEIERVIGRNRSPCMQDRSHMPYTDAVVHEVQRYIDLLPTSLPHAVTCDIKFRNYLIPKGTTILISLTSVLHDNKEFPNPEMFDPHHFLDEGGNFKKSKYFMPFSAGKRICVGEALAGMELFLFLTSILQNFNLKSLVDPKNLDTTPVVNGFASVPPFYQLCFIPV
Sequence of Muscarinic acetylcholine receptor M1 (Rattus norvegicus) (P08482 whole entry, looked up): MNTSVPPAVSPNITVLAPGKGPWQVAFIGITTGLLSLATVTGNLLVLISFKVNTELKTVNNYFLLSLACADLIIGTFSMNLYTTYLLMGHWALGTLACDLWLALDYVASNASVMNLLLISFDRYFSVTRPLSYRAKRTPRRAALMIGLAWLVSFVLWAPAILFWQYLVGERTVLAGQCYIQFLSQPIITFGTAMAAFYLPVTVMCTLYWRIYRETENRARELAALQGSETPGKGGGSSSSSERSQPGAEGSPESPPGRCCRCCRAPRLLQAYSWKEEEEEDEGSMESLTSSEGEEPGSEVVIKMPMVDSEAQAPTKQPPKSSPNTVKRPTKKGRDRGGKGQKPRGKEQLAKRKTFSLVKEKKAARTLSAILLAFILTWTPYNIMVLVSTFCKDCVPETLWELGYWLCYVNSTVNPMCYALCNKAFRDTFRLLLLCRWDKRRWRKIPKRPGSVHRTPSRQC
Sequence of Cytochrome P450 2D6 (Homo sapiens) (P10635 whole entry, looked up): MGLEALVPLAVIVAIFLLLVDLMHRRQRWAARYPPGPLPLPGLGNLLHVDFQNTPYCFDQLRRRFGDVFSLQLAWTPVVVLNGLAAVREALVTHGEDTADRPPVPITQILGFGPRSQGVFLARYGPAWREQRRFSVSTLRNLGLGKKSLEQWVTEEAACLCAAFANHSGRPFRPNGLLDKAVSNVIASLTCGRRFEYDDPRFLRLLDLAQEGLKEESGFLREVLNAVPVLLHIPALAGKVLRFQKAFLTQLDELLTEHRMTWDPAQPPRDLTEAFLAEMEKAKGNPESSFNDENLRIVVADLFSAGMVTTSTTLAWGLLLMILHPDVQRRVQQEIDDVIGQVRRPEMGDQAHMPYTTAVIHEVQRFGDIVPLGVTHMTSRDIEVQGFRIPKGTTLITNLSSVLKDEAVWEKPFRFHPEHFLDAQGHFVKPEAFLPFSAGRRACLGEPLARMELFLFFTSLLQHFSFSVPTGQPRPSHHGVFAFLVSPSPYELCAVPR
Sequence of Cytochrome P450 2C19 (Homo sapiens) (P33261 whole entry, looked up): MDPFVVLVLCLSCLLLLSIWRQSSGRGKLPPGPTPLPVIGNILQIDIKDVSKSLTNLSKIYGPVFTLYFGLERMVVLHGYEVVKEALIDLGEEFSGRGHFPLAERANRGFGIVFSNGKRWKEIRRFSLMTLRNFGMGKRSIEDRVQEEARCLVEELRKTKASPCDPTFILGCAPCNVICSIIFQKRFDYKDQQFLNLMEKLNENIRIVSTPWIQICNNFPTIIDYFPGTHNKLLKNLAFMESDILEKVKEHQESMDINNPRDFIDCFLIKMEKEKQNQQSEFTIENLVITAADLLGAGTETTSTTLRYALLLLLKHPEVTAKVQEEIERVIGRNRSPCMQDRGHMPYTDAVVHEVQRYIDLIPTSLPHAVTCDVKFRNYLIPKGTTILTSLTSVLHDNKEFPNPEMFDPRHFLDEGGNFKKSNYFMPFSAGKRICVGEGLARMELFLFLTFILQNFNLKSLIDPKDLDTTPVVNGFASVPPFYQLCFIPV
Sequence of Cytochrome P450 3A4 (Homo sapiens) (P08684 whole entry, looked up): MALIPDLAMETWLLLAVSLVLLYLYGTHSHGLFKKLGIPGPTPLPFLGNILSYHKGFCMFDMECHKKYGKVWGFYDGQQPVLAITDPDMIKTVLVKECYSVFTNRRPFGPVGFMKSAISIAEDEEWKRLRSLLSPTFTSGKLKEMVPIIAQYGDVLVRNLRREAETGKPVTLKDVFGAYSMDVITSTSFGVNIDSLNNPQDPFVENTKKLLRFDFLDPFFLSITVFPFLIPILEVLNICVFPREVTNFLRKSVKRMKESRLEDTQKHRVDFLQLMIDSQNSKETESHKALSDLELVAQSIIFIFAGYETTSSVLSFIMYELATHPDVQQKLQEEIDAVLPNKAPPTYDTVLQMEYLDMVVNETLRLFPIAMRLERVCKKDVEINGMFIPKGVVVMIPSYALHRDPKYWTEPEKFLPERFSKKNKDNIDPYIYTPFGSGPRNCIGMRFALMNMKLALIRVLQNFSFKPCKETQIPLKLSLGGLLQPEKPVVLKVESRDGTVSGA
Sequence of Guanine nucleotide-binding protein G(i) subunit alpha-1 (Homo sapiens) (P63096 whole entry, looked up): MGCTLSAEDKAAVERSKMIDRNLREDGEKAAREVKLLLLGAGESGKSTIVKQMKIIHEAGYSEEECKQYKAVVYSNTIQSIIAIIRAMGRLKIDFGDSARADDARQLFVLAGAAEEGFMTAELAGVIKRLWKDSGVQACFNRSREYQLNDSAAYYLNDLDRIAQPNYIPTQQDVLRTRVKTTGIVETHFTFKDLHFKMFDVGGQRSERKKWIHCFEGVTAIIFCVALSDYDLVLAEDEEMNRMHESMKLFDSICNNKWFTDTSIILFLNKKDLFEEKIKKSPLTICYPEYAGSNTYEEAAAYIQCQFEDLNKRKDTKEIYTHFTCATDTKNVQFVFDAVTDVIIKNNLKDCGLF

In the case of `O=C(OCC(O)CO)c1ccccc1Nc1ccnc2cc(Cl)ccc12` (stereo not drawn), the Potency [1] is reported as “inactive” and the outcome [2] is reported as “inactive”.

With `COc1c2occc2c(OC)c2c(=O)cc(C)oc12` the Potency [1] was “inactive”, the outcome [2] was “inactive” and the outcome [3] was “inactive”.

With `C[C@@H]1CN(CCCn2c3ccccc3c3ccccc32)C[C@H](C)N1` the Potency [4] was 3.16 µM (active).

In the case of `Oc1c(I)cc(I)c2cccnc12`, the outcome [2] is reported as “inactive”.

With `CNCC[C@@H](Oc1ccccc1C)c1ccccc1` the Potency [1] was “inactive”.

For `O=C(CCCN1CCC(O)(c2ccc(Br)cc2)CC1)c1ccc(F)cc1`, the Potency [5] was “inactive”, the Potency [1] was 10 µM (active) and the Potency [6] was 3.98 µM (active).

In the case of `CCCCOc1ccc(C(=O)CCN2CCCCC2)cc1`, the Potency [7] is reported as 2.51 µM (active), the Potency [1] is reported as “inactive” and the Potency [6] is reported as 5.01 µM (active). The outcome [2] was “inactive”.

In the case of `CCOc1ccc(Cc2nccc3cc(OCC)c(OCC)cc23)cc1OCC`, the Potency [7] is reported as 3.98 µM (active), the Potency [1] is reported as “inactive” and the outcome [2] is reported as “inactive”.

In the case of `COc1c(C)c2c(c(O)c1C/C=C(\C)CCC(=O)O)C(=O)OC2`, the Potency [7] is reported as “inactive”, the Potency [1] is reported as “inactive” and the Potency [6] is reported as “inactive”. For the same compound, the Potency [4] was “inactive”, the outcome [2] was “inactive” and the outcome [3] was “inactive”.

In the case of `CC(C)NC[C@@H](O)COc1cccc2ccccc12`, the outcome [8] is reported as “inactive”, the outcome [2] is reported as “inactive” and the outcome [9] is reported as “inactive”. The outcome [3] was “inactive” and the Potency [10] was “inactive”.

In the case of `Cc1cccc(C)c1NC(=O)CN1CCN(CCCC(c2ccc(F)cc2)c2ccc(F)cc2)CC1`, the Potency [6] is reported as 5.01 µM (active).

In the case of `C[C@@H]1C(=O)NC2=Nc3cccc(Cl)c3CN21`, the outcome [8] is reported as “inactive”, the outcome [9] is reported as “inactive” and the outcome [11] is reported as “inactive”. For the same compound, the Potency [10] was “inactive”.

With `Cc1ccnc(NS(=O)(=O)c2ccc(N)cc2)n1` the Potency [7] was “inactive”, the outcome [2] was “inactive” and the outcome [3] was “inactive”.

For `Nc1cc(Cl)c(NC2=NCCN2)c(Cl)c1`, the outcome [8] was “inactive”, the outcome [9] was “inactive” and the Potency [10] was “inactive”.

In the case of `CC(C)COC(=O)OCN1C(=O)CN(CCN2CC(=O)N(COC(=O)OCC(C)C)C(=O)C2)CC1=O`, the outcome [8] is reported as “inactive” and the Potency [10] is reported as “inactive”.

For `CN(C)CC/C=C1\c2ccccc2Sc2ccc(Cl)cc21`, the Potency [1] was “inactive”, the Potency [6] was 2.51 µM (active) and the outcome [2] was “inactive”.

With `CN1CCC(=C2c3ccccc3Sc3ccccc32)CC1` the Potency [6] was 3.98 µM (active) and the outcome [2] was “inactive”.

In the case of `O=C1c2ccccc2C(=O)C1c1ccccc1`, the Potency [1] is reported as “inactive” and the outcome [2] is reported as “inactive”.

In the case of `OC(CCN1CCCCC1)(c1ccccc1)c1ccccc1`, the Potency [6] is reported as 5.01 µM (active) and 1.26 µM (active) and the outcome [2] is reported as “inactive”.

In the case of `CCN(CCCc1ccccc1)CCCc1ccccc1`, the outcome [2] is reported as “inactive”.

In the case of `OCc1ccccc1O`, the Potency [5] is reported as “inactive” and the outcome [2] is reported as “inactive”.

For `CN1[C@@H]2CC[C@H]1CC(OC(=O)c1c[nH]c3ccccc13)C2` (stereo partly drawn), the outcome [8] was “inactive” and the outcome [9] was “inactive”.

For `O=C(COc1ccc(Cl)cc1)N1CCN(Cc2ccc3c(c2)OCO3)CC1`, the Potency [1] was “inactive”, the Potency [6] was 0.199 µM (active) and the Potency [4] was 5.01 µM (active). For the same compound, the outcome [2] was “inactive”.

For `CCCCc1nc(Cl)c(CO)n1Cc1ccc(-c2ccccc2-c2nn[nH]n2)cc1`, the Potency [1] was “inactive” and the outcome [2] was “inactive”.

In the case of `C1CCc2nnnn2CC1`, the outcome [8] is reported as “inactive”, the outcome [2] is reported as “inactive” and the outcome [9] is reported as “inactive”. For the same compound, the outcome [3] was “inactive”, the outcome [11] was “inactive” and the Potency [10] was “inactive”.

With `CCN1CCC[C@H]1CNC(=O)c1c(OC)ccc(Br)c1OC` the Potency [6] was 0.199 µM (active).

In the case of `CC(C)(C(=O)c1cccnc1)c1cccnc1`, the Potency [1] is reported as “inactive” and the activation [12] is reported as -12.9%.

`Cc1c(N(C)CS(=O)(=O)O)c(=O)n(-c2ccccc2)n1C` gave an activation [12] of -4.84%.

For `CC(C)(C)CC(C)(C)c1ccc(OCCOCC[N+](C)(C)Cc2ccccc2)cc1`, the Potency [13] was 20 µM (active).
